Experimental data as given in PubChem BioAssay AID1159580 (chemical genetic matrix, 2015).
Where “and” joins values, the source holds several entries; their conditions need not be identical. Identical values can stand only once. In all, about 5,500 compounds went through this assay and about 2,000 (36%) were called active. Roughly 18% stayed inconclusive and do not appear here. Cut-off read from the data, not from the text of the source: active = normalized growth mostly below about 0.91 (no sharp cut-off); inconclusive = no clear call, values can overlap the other calls; inactive = mostly above about 0.92. This is one part of the list.

Assay: chemical genetic growth profiling, strain panel (AID 1159580);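 note: tested at 20 µM; growth read once vehicle control cultures reached saturation at 30 °C; 1 = growth at the plate median or of vehicle wells; lower values mean less growth of the strain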
Details: S. cerevisiae deletion strains, growth OD

Measured: normalized growth

C[C@]12CCC3c4ccc(OC(=O)c5ccccc5)cc4CCC3C1CCC2=O (stereo not given in full)
inactive: locus YAL013W, strain DEP1, stronger effect = lower value 0.986 | locus YAL021C, strain ccr4, stronger effect = lower value 1 | locus YAL026C, strain drs2, stronger effect = lower value 0.989 | locus YAL030W, strain snc1, stronger effect = lower value 0.99 | locus YBL061C, strain skt5, stronger effect = lower value 0.987 | locus YBR009C, strain hhf1, stronger effect = lower value 0.972 | locus YBR021W, strain FUR4, stronger effect = lower value 0.981 | locus YBR023C, strain chs3, stronger effect = lower value 0.984 | locus YBR171W, strain sec66, stronger effect = lower value 0.977 | locus YBR229C, strain ROT2, stronger effect = lower value 1 | locus YBR231C, strain swc5, stronger effect = lower value 0.987 | locus YBR279W, strain paf1, stronger effect = lower value 0.988 | locus YCL011C, strain gbp2, stronger effect = lower value 0.987 | locus YCL016C, strain dcc1, stronger effect = lower value 0.985 | locus YCL029C, strain bik1, stronger effect = lower value 0.996 | locus YCL061C, strain MRC1, stronger effect = lower value 0.988 | locus YCL069W, strain vba3, stronger effect = lower value 0.986 | locus YCR088W, strain abp1, stronger effect = lower value 0.984 | locus YDL005C, strain med2, stronger effect = lower value 0.987 | locus YDL035C, strain GPR1, stronger effect = lower value 0.986 | locus YDL040C, strain nat1, stronger effect = lower value 0.993 | locus YDL074C, strain BRE1, stronger effect = lower value 0.974 | locus YDL101C, strain DUN1, stronger effect = lower value 1 | locus YDL185W, strain tfp1, stronger effect = lower value 0.951 | locus YDL192W, strain arf1, stronger effect = lower value 1.02 | locus YDR001C, strain nth1, stronger effect = lower value 0.986 | locus YDR069C, strain doa4, stronger effect = lower value 0.98 | locus YDR101C, strain arx1, stronger effect = lower value 0.969 | locus YDR137W, strain rgp1, stronger effect = lower value 1 | locus YDR159W, strain sac3, stronger effect = lower value 0.968 | locus YDR162C, strain NBP2, stronger effect = lower value 1.01 | locus YDR195W, strain ref2 0.934 | locus YDR297W, strain sur2, stronger effect = lower value 0.985 | locus YDR318W, strain mcm21, stronger effect = lower value 1.02 | locus YDR334W, strain swr1, stronger effect = lower value 0.986 | locus YDR335W, strain msn5, stronger effect = lower value 0.982 | locus YDR388W, stronger effect = lower value 0.992 | locus YDR392W, strain spt3, stronger effect = lower value 0.864 | locus YDR502C, strain sam2, stronger effect = lower value 1 | locus YEL003W, strain gim4, stronger effect = lower value 0.977 | locus YEL037C, strain rad23, stronger effect = lower value 0.98 | locus YEL061C, strain CIN8 (second series), stronger effect = lower value 0.981 | locus YEL061C, strain CIN8, stronger effect = lower value 1 | locus YER015W, strain faa2, stronger effect = lower value 0.991 | locus YER016W, strain bim1, stronger effect = lower value 0.969 | locus YER110C, stronger effect = lower value 0.982 | locus YER111C, strain swi4, stronger effect = lower value 0.974 | locus YER155C, strain BEM2 (second series), stronger effect = lower value 0.974 | locus YER155C, strain BEM2, stronger effect = lower value 0.996 | locus YER167W, strain BCK2, stronger effect = lower value 1.01 | locus YFR010W, strain ubp6, stronger effect = lower value 0.993 | locus YGL078C, strain dbp3, stronger effect = lower value 1.01 | locus YGL086W, strain mad1, stronger effect = lower value 0.972 | locus YGL167C, strain pmr1, stronger effect = lower value 0.965 | locus YGL173C, strain kem1, stronger effect = lower value 0.988 | locus YGL227W, strain vid30, stronger effect = lower value 0.986 | locus YGL240W, strain doc1, stronger effect = lower value 0.99 | locus YGL248W, strain PDE1, stronger effect = lower value 1.02 | locus YGL253W, strain hxk2, stronger effect = lower value 0.976 | locus YGR135W, strain pre9, stronger effect = lower value 1.03 | locus YGR252W, strain gcn5, stronger effect = lower value 1.2 | locus YHR013C, strain ard1, stronger effect = lower value 0.939 | locus YHR027C, strain rpn1, stronger effect = lower value 0.996 | locus YHR030C, strain SLT2, stronger effect = lower value 0.991 and 1.06 | locus YHR079C, strain IRE1 (second series), stronger effect = lower value 0.997 | locus YHR079C, strain IRE1, stronger effect = lower value 1.07 | locus YHR094C, strain hxt1, stronger effect = lower value 0.999 | locus YHR129C, strain ARP1, stronger effect = lower value 0.997 | locus YHR142W, strain chs7, stronger effect = lower value 0.996 | locus YHR200W, strain rpn10, stronger effect = lower value 0.994 | locus YIL066C, strain RNR3, stronger effect = lower value 1 | locus YIL073C, strain SPO22, stronger effect = lower value 0.933 | locus YIL125W, strain kgd1, stronger effect = lower value 1 | locus YIR030C, strain dcg1, stronger effect = lower value 1.01 | locus YJL092W, strain hpr5, stronger effect = lower value 0.98 | locus YJL095W, strain BCK1 (second series), stronger effect = lower value 0.992 | locus YJL095W, strain BCK1, stronger effect = lower value 1.05 and 1.07 | locus YJL115W, strain asf1, stronger effect = lower value 0.995 | locus YJL129C, strain trk1, stronger effect = lower value 0.979 | locus YJL134W, strain LCB3, stronger effect = lower value 0.987 | locus YJL154C, strain vps35, stronger effect = lower value 0.986 | locus YJL164C, strain tpk1, stronger effect = lower value 0.977 | locus YJL166W, strain qcr8, stronger effect = lower value 0.983 | locus YJL168C, strain set2, stronger effect = lower value 0.996 | locus YJL187C, strain SWE1 (second series), stronger effect = lower value 1.01 | locus YJL187C, strain SWE1, stronger effect = lower value 0.996 | locus YJR043C, strain POL32, stronger effect = lower value 1.01 | locus YJR066W, strain TOR1, stronger effect = lower value 1.01 | locus YJR075W, strain HOC1, stronger effect = lower value 0.998 | locus YKL009W, strain mrt4, stronger effect = lower value 0.977 | locus YKL068W, stronger effect = lower value 0.975 | locus YKL085W, strain MDH1 (second series), stronger effect = lower value 1.01 | locus YKL085W, strain MDH1, stronger effect = lower value 1.01 | locus YKL160W, strain elf1, stronger effect = lower value 1.01 | locus YKR001C, strain vps1, stronger effect = lower value 0.993 | locus YKR026C, strain gcn3, stronger effect = lower value 0.978 | locus YKR091W, strain srl3, stronger effect = lower value 0.986 | locus YLL001W, strain dnm1, stronger effect = lower value 0.998 | locus YLL026W, stronger effect = lower value 0.984 | locus YLL041C, strain sdh2, stronger effect = lower value 0.989 | locus YLR027C, strain aat2, stronger effect = lower value 0.998 | locus YLR039C, strain RIC1, stronger effect = lower value 1.01 | locus YLR058C, strain SHM2, stronger effect = lower value 1.01 | locus YLR102C, strain apc9, stronger effect = lower value 0.993 | locus YLR113W, strain HOG1, stronger effect = lower value 1 | locus YLR221C, strain rsa3, stronger effect = lower value 1.01 | locus YLR258W, strain gsy2, stronger effect = lower value 0.971 | locus YLR262C, strain YPT6 (second series), stronger effect = lower value 0.94 | locus YLR262C, strain YPT6, stronger effect = lower value 0.959 | locus YLR268W, strain sec22, stronger effect = lower value 0.972 | locus YLR320W, strain mms22, stronger effect = lower value 0.98 | locus YLR330W, strain CHS5, stronger effect = lower value 0.984 | locus YLR342W, strain FKS1 (second series), stronger effect = lower value 1.01 | locus YLR342W, strain FKS1, stronger effect = lower value 0.979 | locus YLR357W, strain rsc2, stronger effect = lower value 0.947 | locus YLR370C, strain arc18, stronger effect = lower value 0.99 | locus YLR371W, strain rom2, stronger effect = lower value 1 | locus YLR384C, strain iki3, stronger effect = lower value 0.985 | locus YLR418C, strain cdc73, stronger effect = lower value 1.07 | locus YML016C, strain PPZ1, stronger effect = lower value 0.998 | locus YML032C, strain rad52, stronger effect = lower value 1.03 | locus YML120C, strain ndi1, stronger effect = lower value 0.986 | locus YML124C, strain tub3, stronger effect = lower value 1.01 | locus YMR058W, strain fet3, stronger effect = lower value 0.985 | locus YMR078C, strain ctf18, stronger effect = lower value 1.01 | locus YMR125W, strain sto1, stronger effect = lower value 0.978 | locus YMR129W, stronger effect = lower value 0.969 | locus YMR205C, strain PFK2, stronger effect = lower value 0.949 | locus YMR223W, strain ubp8, stronger effect = lower value 1.04 | locus YMR231W, strain pep5, stronger effect = lower value 0.979 | locus YMR263W, strain SAP30, stronger effect = lower value 0.997 | locus YMR307W, strain GAS1, stronger effect = lower value 1.22 | locus YNL067W, strain RPL9B, stronger effect = lower value 1.02 | locus YNL071W, strain lat1, stronger effect = lower value 0.993 | locus YNL128W, strain TEP1, stronger effect = lower value 0.971 | locus YNL153C, strain GIM3, stronger effect = lower value 1.02 | locus YNL183C, strain NPR1, stronger effect = lower value 1.01 | locus YNL209W, strain ssb2, stronger effect = lower value 0.989 | locus YNL233W, strain BNI4, stronger effect = lower value 1.01 | locus YNL248C, strain rpa49, stronger effect = lower value 1.01 | locus YNL250W, strain rad50, stronger effect = lower value 0.96 | locus YNL271C, strain bni1, stronger effect = lower value 1.02 | locus YNL298W, strain CLA4, stronger effect = lower value 1.01 | locus YNL307C, strain MCK1, stronger effect = lower value 0.996 | locus YNL322C, strain KRE1 (second series), stronger effect = lower value 0.994 | locus YNR049C, strain mso1, stronger effect = lower value 0.98 | locus YNR052C, strain pop2, stronger effect = lower value 1.02 | locus YOL012C, strain htz1 1.22 | locus YOL147C, strain pex11, stronger effect = lower value 0.998 | locus YOR001W, strain rrp6, stronger effect = lower value 1.01 | locus YOR061W, strain CKA2, stronger effect = lower value 1.01 | locus YOR069W, strain VPS5, stronger effect = lower value 0.993 | locus YOR070C, strain gyp1, stronger effect = lower value 0.984 | locus YOR080W, strain dia2, stronger effect = lower value 0.983 | locus YOR083W, strain WHI5, stronger effect = lower value 1.03 | locus YOR106W, strain vam3, stronger effect = lower value 1.04 | locus YOR136W, strain idh2, stronger effect = lower value 0.992 | locus YOR144C, strain elg1, stronger effect = lower value 0.998 | locus YOR184W, strain ser1, stronger effect = lower value 0.975 | locus YOR231W, strain MKK1, stronger effect = lower value 1.08 | locus YOR265W, strain rbl2, stronger effect = lower value 0.989 | locus YOR270C, strain vph1, stronger effect = lower value 0.99 | locus YOR290C, strain snf2, stronger effect = lower value 0.912 | locus YOR316C, strain cot1, stronger effect = lower value 0.993 | locus YPL051W, strain arl3, stronger effect = lower value 1.02 | locus YPL078C, strain atp4, stronger effect = lower value 0.998 | locus YPL106C, strain sse1, stronger effect = lower value 0.972 | locus YPL240C, strain hsp82, stronger effect = lower value 0.997 | locus YPL241C, strain CIN2, stronger effect = lower value 0.999 | locus YPL256C, strain CLN2, stronger effect = lower value 1.12 | locus YPR119W, strain clb2, stronger effect = lower value 1.01 | locus YPR141C, strain kar3, stronger effect = lower value 1.01 | locus YPR163C, strain tif3, stronger effect = lower value 1 | locus YPR167C, strain met16, stronger effect = lower value 1.01 | strain wtn01, stronger effect = lower value 0.983
